Screens: PubChem BioAssay, National Center for Advancing Translational Sciences (NCATS)
Sampled rows, rich in hits. Any-hit rate of the full collection: about 2.1%.
Abeta rescue: qHTS for compounds that reverse cellular toxicity of Amyloid beta (A-beta) peptide in yeast: Primary Screen; Potency, µM (series often up to 46.1 µM), usual class: activators; actives 0.063% (n = 410,000); yeast expressing A-beta42, growth rescue, OD600, 48 h; response scale: 0% DMSO, 100% iron-clioquinol control; also: nearly all actives have a fitted effect of over 55% in size
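Yeast A-beta toxicity model in growth medium with pinned compounds, 48 h at 30 C; growth read as absorbance at 600 nm. Normalized to FeCl3/clioquinol equimolar mix (positive) and DMSO (negative).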
TDP43 rescue: qHTS of TDP-43 Inhibitors | TDP-43 expressing yeast growth rescue, BacTiter-Glo, 24 h | Potency, µM (doses to about 46.1 µM), hits mostly activators | actives 1.8% (n = 410,000); also: nearly all actives have a fitted effect of over 50% in size
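Readout is BacTiter-Glo luminescence of cell growth, so inhibitors register as activators. TDP-43-expressing yeast at OD600=0.02 in galactose medium, after raffinose pregrowth to mid-log, were incubated with compound for 24 hr at 30 deg C.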
FUS suppressor: qHTS for Suppressors of FUS Proteinopathy: Primary screen using FUS-linked yeast assay; Potency, µM (doses to about 76.6 µM), usual class: activators; S. cerevisiae FUS-expressing, growth rescue, OD600, 24 h; actives 0.24% (n = 390,000); also: nearly all actives have a fitted effect of over 55% in size
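Quantitative HTS measuring growth restoration of FUS-toxic yeast. Galactose-induced cells (OD 0.005) were exposed 24hr at 30C to compounds at several concentrations, then absorbance at 600 nm was recorded.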
aSyn rescue: qHTS of alpha-syn Inhibitors; Yeast expressing alpha-synuclein, growth rescue, BacTiter-Glo, 24 h; actives 0.14% (n = 370,000); Potency, µM (series often up to 46.1 µM), most hits filed as activators; also: nearly all actives have a fitted effect of over 65% in size
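Galactose-induced alpha-syn yeast (OD600=0.02, raffinose-pregrown) + pinned cpd, 24 hr, 30 deg C; growth by BacTiter-Glo luminescence. Growth restoration scores as activation.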
Each line names hits and unclear results; the compound was inactive in the other large screens. Calls follow the shape of the dose curve; as a rule, active = well fitted curve in the direction sought with a large enough effect; inconclusive = small, poorly fitted or top-dose-only effect, or another doubt; inactive = no such curve, though single readings can be large; an effect the other way counts as inactive or inconclusive.

COCCCNC(=O)C[C@H]1C[C@@]2(C(=O)OC)C(=C[C@H](C(C)C)O[C@@H]2C2CC2)N(CCC2=CCCCC2)C1=O	none (no result: Abeta rescue, TDP43 rescue, aSyn rescue)
COc1ccc(OCC(O)COc2ccc(C(=O)O)cc2)cc1 (stereo unspecified)	none (no result: TDP43 rescue, aSyn rescue)
CCN(CC)c1ccc(/C=C(/C#N)c2nc3ccc(C)cc3[nH]2)c(OC(C)C)c1	TDP43 rescue inconclusive, FUS suppressor 8.9µM
CCCCCCCCN1C(=O)[C@H](CC(=O)NCc2ccc(OC)c(OC)c2)C[C@@]2(C(=O)OC)CCCCC=C12	TDP43 rescue 20µM, FUS suppressor inconclusive
Cn1c(=O)cc(OCC(=O)N2CCN(c3ccccc3Cl)CC2)c2ccccc21	none (no result: Abeta rescue, TDP43 rescue, aSyn rescue)
O=C(C1CCC(Cn2c(=O)c3sccc3n(Cc3ccccc3)c2=O)CC1)N1CCCCC1 (stereo unspecified)	none (no result: aSyn rescue)
O=C(c1ccccc1)N1CCN(c2ccc(Cl)cc2)CC1	TDP43 rescue inconclusive
O=C(Nc1c(F)cc(F)cc1Br)c1cc(-c2ccc(O)cc2)on1	TDP43 rescue 11µM
COc1ccc(-c2ccc(C(=O)N3CCOCC3)c3occc23)c(C)c1	TDP43 rescue 10µM, aSyn rescue inconclusive
O=C(CSc1cccc[n+]1[O-])C12CC3CC(CC(C3)C1)C2	Abeta rescue inconclusive, TDP43 rescue 14µM
COc1ccccc1CNC(=O)c1cc(-c2cc(F)ccc2OC(C)C)n[nH]1	TDP43 rescue 25.1µM
O=C(Cn1nc(Cl)nc1Cl)c1ccc(F)cc1	none
O=C1CSC2(C(=O)N(Cc3cccc(C(F)(F)F)c3)c3ccccc32)N1c1ccc(F)c(F)c1 (stereo unspecified)	TDP43 rescue inconclusive, FUS suppressor inconclusive
Cc1ccc(C)c(C(=O)CSc2nnnn2-c2cccnc2)c1	TDP43 rescue 11.2µM
O=C(CSc1c2c(nc3ccc(Cl)cc13)CCCC2)N1CCN(c2ccc(Cl)cc2)CC1	TDP43 rescue 18µM, FUS suppressor inconclusive (no result: aSyn rescue)
Cc1ccc(Cn2c(C)c(CNCc3ccccc3F)c(C(=O)O)c2C)cc1	none (no result: aSyn rescue)
CC1(C(=O)N2CCC(Oc3cccnc3)CC2)CC1	none (no result: Abeta rescue, TDP43 rescue, aSyn rescue)
Cc1ccccc1CSCCNC(=O)CCSc1ccccc1	Abeta rescue inconclusive, TDP43 rescue 16µM
N#CC1=C(N)CCC1	none (no result: Abeta rescue, TDP43 rescue, FUS suppressor)
CCc1ccc(S(=O)(=O)Nc2cccc(-c3ccc(OC)nn3)c2)s1	TDP43 rescue 18µM, FUS suppressor inconclusive (no result: aSyn rescue)
CCOC(=O)C1C(=O)C=C(c2cccc(NS(C)(=O)=O)c2)CC1c1ccco1 (stereo unspecified)	none
C#CCNC(=O)C[C@H]1C[C@@]2(C(=O)OC)C(=C[C@H](C3CCCC3)O[C@@H]2C)N(CCC2=CCCCC2)C1=O	none (no result: Abeta rescue, TDP43 rescue, aSyn rescue)
COC(=O)C1CN(Cc2cn(CCOC(C)=O)nn2)CCS(=O)(=O)N1Cc1ccc(C)cc1 (stereo unspecified)	none (no result: Abeta rescue, TDP43 rescue, aSyn rescue)
C=CCSc1nnc2c(n1)[nH]c1c(C)cccc12	TDP43 rescue 11µM
CCOc1ccc(Cn2c(CNS(=O)(=O)c3cccs3)nc3cccnc32)cc1	none (no result: aSyn rescue)
Cc1ccc(CNC(=O)CCSCc2cnn(-c3ccccc3)c2-n2cccc2)cc1	TDP43 rescue 20µM (no result: aSyn rescue)
C(=C\c1cnc2ccccc2n1)/c1ccc2c(c1)OCO2	none (no result: Abeta rescue, TDP43 rescue, FUS suppressor)
COCCN(CCOC)c1ncnc2c1c(-c1ccccc1)cn2-c1ccc(C)c(Cl)c1	TDP43 rescue 25µM (no result: aSyn rescue)
CC1(C)c2ssc(=S)c2-c2ccccc2N1C(=O)CSC1=NCCS1	TDP43 rescue 35µM
O=C(CCC(=O)N1CC2CCCN2c2ccccc21)NCc1ccccc1 (stereo unspecified)	none (no result: aSyn rescue)
CCCOc1ccc(C2(C(=O)O)CCCC2)cc1	TDP43 rescue 12.6µM
NC(=S)NN=C(Cc1ccccc1)Cc1ccccc1	Abeta rescue inconclusive, TDP43 rescue 15.8µM
O=C(NC1CCCCN(Cc2cccc(Cl)c2)C1=O)c1cccc(C(F)(F)F)c1 (stereo unspecified)	none (no result: Abeta rescue, TDP43 rescue, aSyn rescue)
Cc1ccc(S(=O)(=O)NCCc2sc3nc(-c4ccccc4)nn3c2C)cc1C	Abeta rescue inconclusive, TDP43 rescue 13µM (no result: aSyn rescue)
COC(=O)c1ccc2nc(-c3ccccc3)c(Cc3ccccc3OC)n2c1	TDP43 rescue 35µM
Cc1cn(C2OC(COC(=O)c3ccccc3)C(O)C2O)c(=O)[nH]c1=O (stereo unspecified)	none
O=C(CSc1cccc[n+]1[O-])c1cc(Cl)ccc1Cl	Abeta rescue inconclusive, TDP43 rescue 11µM
O=C(CCNS(=O)(=O)c1ccc(Br)cc1)NC1CCCCC1	FUS suppressor inconclusive
CCN(C(=O)c1ccc2c(c1)N(Cc1cccc(Cl)c1)C(=O)c1ccccc1S2=O)c1ccccc1 (stereo unspecified)	FUS suppressor 32µM (no result: aSyn rescue)
O=[N+]([O-])c1ccc(Cl)c(-c2ccc(/C=N/c3c(-c4ccco4)nc4ccccn34)o2)c1	none
Cc1csc(NC(=O)c2cc3c(s2)CCCC3)n1	TDP43 rescue 28µM
O=C(NC1CCCCN(Cc2cccc(C(F)(F)F)c2)C1=O)c1ccc(F)c(F)c1 (stereo unspecified)	none (no result: Abeta rescue, TDP43 rescue, aSyn rescue)
CSc1nc(S(=O)(=O)c2ccc(C)cc2)c(Cl)s1	TDP43 rescue 13µM
COCCCNC(=O)c1cccc2c(-c3ccc(OC)cc3C)coc12	TDP43 rescue inconclusive
CCC(C)c1ccc(O)c(NC(=O)c2cccnc2)c1 (stereo unspecified)	none
C=CCn1c(COc2ccc(C)cc2)nnc1SCC(=O)Nc1cc(Cl)cc(Cl)c1	none (no result: Abeta rescue, TDP43 rescue, aSyn rescue)
CC12CCC(=O)C=C1CCC1C2CCC2(C)C(c3csc(N)n3)CCC12 (stereo unspecified)	FUS suppressor inconclusive, aSyn rescue 18µM
COc1ccc(C2N(c3ccc(Cl)cc3)N=C(C(C)=O)N(C)N2C(C)=O)cc1 (stereo unspecified)	TDP43 rescue 22µM
C[C@H]1CCCC(=O)N[C@@H](c2ccccc2)[C@@H](C)CCCC(=O)N[C@H]1c1ccccc1	none (no result: Abeta rescue, TDP43 rescue, aSyn rescue)
CCN(c1cccc(C)c1)S(=O)(=O)c1cc(Br)cc2c1N(C(C)=O)C(C)C2 (stereo unspecified)	none (no result: aSyn rescue)
Oc1ccc(C[C@@H]2CNC(=S)N2CCc2cc(C(F)(F)F)cc(C(F)(F)F)c2)cc1	none
N=c1c2c(ccn1CCCc1ccccc1)Oc1ccc3ccccc3c1C2c1ccccc1 (stereo unspecified)	none (no result: Abeta rescue, TDP43 rescue, aSyn rescue)
CSc1ccc(S(=O)(=O)NCc2ccccc2C)cc1	TDP43 rescue 14.1µM
CCOc1ccc(Nc2c(S(=O)(=O)c3ccc(Cl)cc3)cnc3ccc(OCC)cc23)cc1	FUS suppressor inconclusive (no result: aSyn rescue)
Cc1ccc(N2C(=O)C3C4C=CC(CNC(=S)Nc5ccc(Cl)cc5)(O4)C3C2=O)cc1 (stereo unspecified)	TDP43 rescue 14µM (no result: FUS suppressor)
